A number with no mark means an inactive call. Calls come from the whole dose curve; as a rule, active = well fitted curve in the direction sought with a large enough effect; inactive = no such curve, though single readings can be large or run the other way.

Chain of Alpha-galactosidase (Coffea arabica) (Q42656 whole entry, looked up): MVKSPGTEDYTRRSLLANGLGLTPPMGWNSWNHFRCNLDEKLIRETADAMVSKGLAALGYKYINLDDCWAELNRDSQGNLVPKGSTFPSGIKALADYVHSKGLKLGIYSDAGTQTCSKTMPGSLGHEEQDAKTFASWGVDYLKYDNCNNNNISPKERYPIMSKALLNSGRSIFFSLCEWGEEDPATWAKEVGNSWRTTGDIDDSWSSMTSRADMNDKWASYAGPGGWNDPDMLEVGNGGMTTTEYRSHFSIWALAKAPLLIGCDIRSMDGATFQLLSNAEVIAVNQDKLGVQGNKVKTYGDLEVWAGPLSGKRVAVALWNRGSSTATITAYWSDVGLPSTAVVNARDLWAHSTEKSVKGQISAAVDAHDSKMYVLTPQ

The experiment has as its target Alpha-galactosidase (Coffea arabica) (UniProt Q42656). Briefly: Counterscreen for Glucocerebrosidase Inhibitors: qHTS Assay for Coffee Bean alpha-Galactosidase at pH 5.9 (AID 998).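 Note: plate controls were uninhibited enzyme for no effect and no-enzyme basal signal for full effect.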 As to conditions: coffee bean alpha-galactosidase enzyme assay; series mostly up to 76.9 µM; activity, negative = inhibition: at the top concentration. The essentials: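 Green coffee bean enzyme (2 nM) with 4-methylumbelliferyl alpha-D-galactopyranoside (80 uM) in 50 mM citric acid, 0.005% Tween-20, pH 5.9, 20 min at room temperature; compounds 0.7 nM–77 uM. Stopped at pH 10, fluorescence Ex365/Em440; Hill-fit AC50.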
For `CCn1nc(C(=O)O)c(=O)c2cc3c(cc21)OCO3`, the “activity, negative = inhibition” value is -1.06%.
In the case of `Cc1cnc(NC(=O)C2=C(O)c3ccccc3S(=O)(=O)N2C)s1` it was -1.8%; in that of `CN=C(NC#N)NCCSCc1nc[nH]c1C`, -0.272%; in that of `O=C(O)CCCCCCCC(=O)O`, 0.277%.
In the case of `CN(C)C(=O)Oc1ccc[n+](C)c1` it was 0.057%; in that of `CCN(CC)CCNC(=O)c1ccc(N)cc1`, 2%.
The value for `CCOC(=O)c1cnc2c(cnn2CC)c1NN=C(C)C` was 0.507%; that for `CC(C)(C)NC[C@H](O)COc1nsnc1N1CCOCC1` was 3.55%.
For the molecule `CN1[C@@H]2CC[C@H]1CC(OC(c1ccccc1)c1ccccc1)C2` (stereo partly specified), the “activity, negative = inhibition” value is -3.42%.
In the case of `CNC[C@H](O)c1cccc(O)c1` it was 2.23%; in that of `CN1CCN(CCC=C2c3ccccc3Sc3ccc(S(=O)(=O)N(C)C)cc32)CC1`, -0.516%.
Regarding `N[C@@H](COP(=O)(O)O)C(=O)O`, the “activity, negative = inhibition” value was -0.521%.
In the case of `CC(=O)OCC(=O)[C@@]1(O)CC[C@H]2[C@@H]3CCC4=CC(=O)CC[C@]4(C)[C@H]3C(=O)C[C@@]21C` it was 1.17%; in that of `Nc1ccc(S(=O)(=O)Nc2ccnn2-c2ccccc2)cc1`, 0.328%.
The value for `CCN(CC)C(=O)c1ccc(O)c(OC)c1` was 1.43%; that for `CCO/C([O-])=N/c1c[n+](N2CCOCC2)no1` was -1.51%; that for `C1COC(NC(C2CC2)C2CC2)=N1` was 2.4%.
In the case of `O=c1[nH]c(=O)n([C@H]2C[C@H](O)[C@@H](CO)O2)cc1Br` it was -0.605%; in that of `CC(=O)Oc1cc(C(C)C)c(OCCN(C)C)cc1C`, -0.373%; in that of `CC(=O)c1ccc(S(=O)(=O)NC(=O)NC2CCCCC2)cc1`, -1.46%.
Consider `NC1CCN(c2cccc(Cl)n2)CC1`, for which the “activity, negative = inhibition” value was 0.546%.
In the case of `O=C(O)CN(CCN(CC(=O)O)CC(=O)O)CCN(CC(=O)O)CC(=O)O` it was -0.432%; in that of `CN1C(C(=O)Nc2ccccn2)=C(O)c2ccccc2S1(=O)=O`, -3.18%.
Regarding `Cc1scc2c1N(C(=O)CN1CCN(C)CC1)c1ccccc1NC2=O`, the “activity, negative = inhibition” value was -4.98%.
In the case of `COc1ccc2cc([C@H](C)C(=O)O)ccc2c1` it was -2.03%.
For `CNCCCC12CCC(c3ccccc31)c1ccccc12`, the “activity, negative = inhibition” value is -0.193%.
In the case of `CCN(CC)CCOC(=O)c1ccc(N)cc1`, the “activity, negative = inhibition” value was 0.594%.
In the case of `NC(N)=NC(=O)Cc1c(Cl)cccc1Cl` it was 1.9%; in that of `Cc1nc2c([nH]1)c(=O)n(C)c(=O)n2Cc1ccco1`, -1.62%.
Turning to `CCN(CC)CCNC(=O)c1cc(S(C)(=O)=O)ccc1OC`, the “activity, negative = inhibition” value is -0.865%.
In the case of `NC(=O)c1cnccn1` it was -0.719%.
The value for `Cc1nc2ccccn2c(=O)c1CCN1CCC(C(=O)c2ccc(F)cc2)CC1` was 1.47%; that for `CCN1CCC[C@H]1CNC(=O)c1cc(S(N)(=O)=O)ccc1OC` was 1.78%.
In the case of `NC(N)=Nc1nc(CSCC/C(N)=N/S(N)(=O)=O)cs1` it was 1%; in that of `FC(F)(F)c1ccccc1-n1ccnc1`, -1.38%.
On to `COc1cc(NS(C)(=O)=O)ccc1Nc1c2ccccc2nc2ccccc12`, for which the “activity, negative = inhibition” value is 2.49%.
